HP1b chromo inh: HP1-beta chromodomain-methylated histone interaction inhibition. P83916. AlphaScreen HP1-beta / biotin-H3K9me3 peptide binding. Potency, µM (titrated, usually from 114 µM), for the others: top-dose activity change, negative = inhibition, actives largely listed as inhibitors. 390,000 tested, 0.56% active; further: nearly all actives have a fitted effect of over 70% in size
Target sequence (P83916 whole entry, looked up): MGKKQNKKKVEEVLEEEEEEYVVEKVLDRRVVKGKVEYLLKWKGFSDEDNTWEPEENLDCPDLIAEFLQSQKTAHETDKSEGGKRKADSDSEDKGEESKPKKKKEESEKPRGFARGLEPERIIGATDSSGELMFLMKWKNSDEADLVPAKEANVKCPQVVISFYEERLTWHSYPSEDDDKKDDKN
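AlphaScreen: HP1-beta (50 nM) preformed 30 min with biotin-H3(1-18)K9me3 peptide (50 nM) in PBS pH 7.4, 0.01% Tween-20. Compound added for 30 min at RT, then streptavidin donor/nickel chelate acceptor beads (10 ug/mL) for 30 min.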
Sfp inh: inhibitors of Bacillus subtilis Sfp phosphopantetheinyl transferase. Biochemical Sfp PPTase activity, qHTS. Q9F4F7. Potency, µM, for inactives: largest response in the series, negative = inhibition, actives largely listed as inhibitors. AID 1490. 310,000 tested, 3.5% active;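 further: the enzyme is Sfp with the accession as filed and its product quenches rhodamine fluorescence; 0% = enzyme reaction without inhibitor and -100% = no enzyme wells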
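Compounds were incubated with enzyme (final 15 nM) for 15 min at room temperature before substrate addition started the reaction. Fluorescence at 525 nm excitation, 598 nm emission was recorded immediately and after 30 minutes.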
BAZ2B inh: inhibitors of human BAZ2B bromodomain | Potency, µM (highest dose often 114 µM), without a hit: top-dose activity change, negative = inhibition, actives largely listed as inhibitors | 360,000 tested, 4.4% active | AlphaScreen BAZ2B-H3K14Ac peptide displacement | Q9UIF8; further: on the % scale 0 is the no-effect control and ±100 the full control effect; nearly all actives have a fitted effect of over 60% in size
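BAZ2B 50 nM plus b-H3(5-23)K14Ac 50 nM, PBS pH 7.4/0.01% Tween-20, 30 min RT; compound added (max 110 uM), 30 min RT; streptavidin donor/Ni-chelate acceptor beads 10 ug/mL final, 20 min dark; AlphaScreen read.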
G9a block: blocks human histone lysine methyltransferase G9a. AID 504332. G9a H3K9 monomethylation, AlphaScreen, 2 h. Potency, µM (top dose mostly 102 µM), for inactives: at the top dose activity, negative = inhibition, usual class: inhibitors. Q96KQ7. 350,000 tested, 8.8% active; further: on the % scale 0 is the no-effect control and ±100 the full control effect; nearly all actives have a fitted effect of over 75% in size
Target sequence (Q96KQ7 913-1193 limits assumed): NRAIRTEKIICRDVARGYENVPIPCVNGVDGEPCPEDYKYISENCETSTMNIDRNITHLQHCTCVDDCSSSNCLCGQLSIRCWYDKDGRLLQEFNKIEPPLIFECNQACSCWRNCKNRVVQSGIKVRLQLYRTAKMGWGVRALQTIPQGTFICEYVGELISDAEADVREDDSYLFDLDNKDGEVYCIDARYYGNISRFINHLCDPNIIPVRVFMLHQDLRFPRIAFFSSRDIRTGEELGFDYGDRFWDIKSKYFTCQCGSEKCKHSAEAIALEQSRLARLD
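AlphaScreen detection with an anti-monomethyl H3K9 antibody quantified product after a 2 h room-temperature reaction containing 500 nM biotinylated H3K9 peptide, 20 µM SAM and 20 nM enzyme, which had been preincubated 15 min with compound.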
12-LOX inh: ALOX12 (human) lipoxygenase inhibition; P18054; purified 12hLO, xylenol orange hydroperoxide absorbance; Potency, µM (top dose mostly 108 µM), without a hit: at the highest dose activity change, negative = inhibition, hits mostly inhibitors; 580,000 tested, 1.1% active; further: on the % scale 0 is the no-effect control and ±100 the full control effect
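Purified human 12hLO (150 nM final) in 25 mM Hepes, 0.01% Triton X-100, pH 7.0 was preincubated 15 min at room temperature with compound. Then 40 uM arachidonic acid was added, 30 min. Hydroperoxide was read by Fe-XO absorbance ratio 573/405 nm.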
JMJD2A Tudor: inhibitors of human JMJD2A Tudor domain; O75164; AlphaScreen JMJD2A-Tudor / H3K4me3 peptide binding; Potency, µM (titrated, usually from 114 µM), for the others: top-dose activity change, negative = inhibition, most hits filed as inhibitors; 390,000 tested, 4.4% active; AID 504339; further: on the % scale 0 is the no-effect control and ±100 the full control effect; nearly all actives have a fitted effect of over 50% in size
* hit, by the source's call; ? = inconclusive; . = no result given; [ ] = dose if it differs, or a comment. Hits are enriched below; roughly 8.7% of the tested compounds scored in any of these assays. The call rests on the fitted dose curve; in most records, active means well fitted curve in the direction sought with a large enough effect; inconclusive means small, poorly fitted or top-dose-only effect, or another doubt; inactive means no such curve, though single readings can be large; an effect the other way counts as inactive or inconclusive. Potency means the concentration at half of the fitted maximal effect.

SMILES | HP1b chromo inh | Sfp inh | BAZ2B inh | G9a block | 12-LOX inh | JMJD2A Tudor
COc1ccc(C2C(C(=O)/C=C/c3ccco3)=C(O)C(=O)N2CCN2CCOCC2)cc1 (stereo unspecified) | 17.4% | -30.0% | 79.4µM* | ? | -28.1% | -33.6%
COC(=O)c1cc(NC(=O)c2cccc(C(F)(F)F)c2)c(=O)oc1C | 44.4% | ? | -7.1% | 28.2µM* | 1.0% | -4.7%
Cc1cc(C)n(Cc2ccc(C(=O)N3CC4CC(C3)[C@H]3CCCC(=O)N3C4)o2)n1 (stereo partly specified) | . | . | . | . | 39.7% | .
COC[C@@H]1CN(C(=O)c2cncc(C)c2)C[C@H]1C(N)=O | . | . | . | . | 34.1% | .
CCOC(=O)c1scc(-c2ccc(C)cc2)c1S(=O)(=O)Nc1cc(Cl)ccc1OC | 10.8% | . | -38.7% | -40.1%[59 µM] | -41.3% | -24.0%
Cc1cc(N)nc(SC(C)C(=O)c2ccc(F)cc2)n1 (stereo unspecified) | . | . | . | . | -19.3% | .
CCn1c(SCC(=O)Nc2nccs2)nnc1-c1ccc(C)cc1 | 21.6% | 4.5% | 1.7% | 20.2%[59 µM] | ? | -20.3%
CCc1sc(NC(=O)COC)nc1-c1ccccc1 | -21.6% | -6.5% | 3.4% | 35.5µM* | 22.0% | -10.1%
COc1ccc(NCc2nnc(SCC(=O)c3ccc(C)cc3)o2)cc1 | -23.1% | -8.1% | ? | 14.1µM* | -1.4% | ?
O=C(N/N=C/C=C/c1ccco1)c1ccccc1Cl | -17.8% | 39.8µM* | -30.8% | ? | ? | -20.0%
COc1ccc(N2CCN(S(=O)(=O)/C=C/c3ccccc3)CC2)cc1 | 8.1% | 7.3% | 11.2% | -30.6% | -10.8% | -23.6%
Cc1cc(-c2c(C)[nH]n(-c3ccccc3)c2=O)n(-c2ccccc2)n1 | 14.7% | 12.7% | -30.7% | . | -20.7% | -16.7%
CCCCN(C)CCNC(=O)c1cc(-c2cccnc2)nc2ccc(S(=O)(=O)N3CCC(C)CC3)cc12 | 2.8% | 3.3% | -19.1% | 50.1µM* | ? | ?
Cc1ccc(-c2nc(C)sc2CC(=O)NCC23CC4CC(CC(C4)C2)C3)cc1 | . | . | . | . | -12.1% | .
O=C(Cc1cccs1)NCc1cccc(Cl)c1 | 48.3% | 12.5% | 6.0% | 26.3% | 0.0% | 89.1µM*
COc1ccc(/C=N/OCC(=O)Nc2nc3ccccc3s2)cc1OC | -0.8% | -3.0% | -1.8% | 7.0% | -3.7% | 50.1µM*
COc1ccc(CCNCC(O)COc2c(C)cccc2C)cc1OC (stereo unspecified) | ? | -13.4% | 50.1µM* | -5.3% | ? | ?
Cn1c(=O)[nH]c(=O)c2c1nc(SCC(=O)O)n2CCCc1ccccc1 | 25.7% | 5.6% | -11.4% | 2.4%[2.33 µM] | ? | -10.7%
CC(C)c1ccccc1-n1cc[nH]c1=S | 22.7% | ? | ? | 3.98µM* | ? | 22.4µM*
CCn1nc(-c2ccc3c(c2)OCCO3)nc1N(C)C | . | . | . | . | -23.1% | .
COc1ccc(C(=O)N2CCCCC2c2nc(CCOCC3CCOCC3)no2)cc1F (stereo unspecified) | . | . | . | . | 27.9% | .
CCn1c(Cc2cccc3ccccc23)nnc1SCC(=O)Nc1nccs1 | 26.1% | 13.3% | 5.6% | 10µM* | 11.0% | 79.4µM*
O=[N+]([O-])c1ccccc1N/N=C\c1ccccc1Cl | 1.3% | 7.6% | -9.7% | -4.5%[59 µM] | -4.0% | -18.6%
COc1ccc(Cc2nnc(NC(=O)c3c(-c4ccccc4)noc3C)s2)cc1OC | . | -21.9% | -6.8% | 39.8µM* | -13.1% | .
O=C(O)/C(=C\C=C\c1ccco1)NC(=O)c1ccccc1 | . | . | . | . | 1.58µM* | .
SMILES | HP1b chromo inh | Sfp inh | BAZ2B inh | G9a block | 12-LOX inh | JMJD2A Tudor
CNCc1ccccc1OC | . | . | . | . | -2.0%[12.5 µM] | .
CCSc1ccccc1C(=O)Nc1cc(OC)c(OC)c(OC)c1 | 9.9% | 15.8µM* | -13.0% | 3.55µM* | ? | -33.3%
N#Cc1ccc(-c2nc(C3CC(=O)N(c4ccc(F)cc4)C3)no2)cc1 (stereo unspecified) | . | . | . | . | 10µM* | .
Cc1ccc(C(c2sc3ncnn3c2O)N2CCCCC2)cc1 (stereo unspecified) | 23.1% | 20.1% | 9.7% | 13.8%[59 µM] | 21.9% | -19.0%
CSc1ccc(-c2noc(-c3nnn4c3COC(c3ccc(Cl)cc3)C4)n2)cc1 (stereo unspecified) | . | . | . | . | 52.6% | .
Cc1cc(-c2nc(C3CCOCC3)nn2Cc2ccccc2C)c(C)o1 | . | . | . | . | 90.2% | .
CCOC(=O)CC(=O)COc1nc2cc3c(nc2o1)CCCC3 | 39.7% | -6.0% | 3.6% | 44.7µM* | ? | ?
Cc1cc2ccccc2n1CC(=O)NC1CCC(C)CC1 (stereo unspecified) | . | . | . | . | -5.6% | .
CCn1cc(CN2CCc3c([nH]c4ccccc34)C2c2ccc(F)c(OC)c2)c(C)n1 (stereo unspecified) | ? | -2.5% | 22.4µM* | 44.7µM* | -4.0% | ?
CCn1nc(C)cc1C(=O)N(C)C1CCCN(Cc2ccccc2F)C1 (stereo unspecified) | 42.9% | 25.3% | 0.7% | 86.4% | 137.1% | -11.7%
N#Cc1cc2c(nc1SCC(=O)N1CCCCC1)CCCCC2 | -19.6% | 56.2µM* | 10.4% | 2.82µM* | ? | 56.2µM*
Cc1oc(-c2ccc(F)cc2)nc1CN(Cc1ccccn1)CC1CCCO1 (stereo unspecified) | ? | -0.3% | -13.7% | 0.9% | -0.3% | 20µM*
Cc1ccc(NC(=O)c2cc3c(s2)CCCCC3)c(C)c1 | . | . | . | . | 0.3% | .

Compound activity from PubChem.
